40 molecules from ChEMBL document CHEMBL1157539, “Thousands of chemical starting points for antimalarial lead identification” (Nature, 2010) can be followed below.

SMILES strings stand for the structures.

One assay has as its system Plasmodium falciparum. As to the kind of experiment: GSK_TCMDC: Inhibition of Plasmodium falciparum 3D7 in whole red blood cells, using parasite LDH activity as an index of growth. Test compounds present at 2uM. The format is functional.
Turning to `CS(=O)(=O)CCNCc1cccc(-c2cc3c(Nc4ccc(OCc5ccccc5)cc4)ncnc3cn2)c1.Cl`, the Inhibition turned out to be 100%.

On to `O=S(=O)(Nc1ccc(CCN2CCCCC2CCN2CCCC2)cc1)c1cccc2cccnc12` (stereo not given), for which the Inhibition is listed as 100%.

`COc1ccc2nccc([C@@H](O)CN3CCC(CO)(NCc4cc5ccccc5o4)CC3)c2c1.O=C(O)C(=O)O` had an Inhibition of 85%.

Molecule `O=C1C(C2CCC(c3ccc(Cl)cc3)CC2)=C2OCC3COC2(O3)c2ccccc21` (stereo not given) showed an Inhibition of 98%.

On to `CC(C)c1sc(N2CCCCC2)nc1C(=O)Nc1ccc(F)cc1C(F)(F)F.O=C(O)C(F)(F)F`, for which the Inhibition is given as 100%.

Regarding `Cc1cc(NC(=O)Nc2cccc(Cl)c2Cl)c2ccccc2n1`, the Inhibition came out at 96%.

For the molecule `OC(CNc1ccnc(Nc2cccc(OCCCN3CCOCC3)c2)n1)c1ccccc1` (stereo not given), the Inhibition was 97%.

Molecule `CN(C)c1ccc(CN2CCCCC(NC(=O)c3cc(-c4ccccc4F)cs3)C2)cc1.O=C(O)C(F)(F)F` (stereo not given) returned an Inhibition of 100%.

For `Cl.N#Cc1ccc2c(c1)CCN(CCC1CCC(NC(=O)/C=C/c3ccc4[nH]ccc4c3)CC1)CC2` (stereo not given), the Inhibition was found to be 93%.

`COc1ccc(C2(CNCC(O)c3cccc([N+](=O)[O-])c3)CCCC2)cc1OC` (stereo not given): the Inhibition is on record as 93%.

As for `O=C(Cc1ccccc1)NC(CCN1CCC(NC(=O)c2ccc(Cl)cc2)CC1)c1ccc(Cl)c(Cl)c1` (stereo not given), the Inhibition is recorded as 85%.

Molecule `O=C(Nc1cccc(CN2CCCN(Cc3ncc[nH]3)CC2)c1)c1ccc2ccccc2c1.O=C(O)C(F)(F)F` yielded an Inhibition of 100%.

In turn, `COc1cc(C=CC(=O)N2CCN(Cc3cccc(C)c3)CC2)ccc1OCc1c(C)noc1C` yielded an Inhibition of 86%.

The molecule `COc1cc(Br)c(NC(=O)Nc2ccc(C(F)(F)F)c(O[C@@H]3CCN(C)C3)c2)cc1OC.Cl` returned an Inhibition of 97%.

As for `Oc1cc2c(cc1CN1CCN(Cc3ccccc3F)CC1)CCC2`, the Inhibition is given as 98%.

`COc1ccc(Cn2c(Nc3cccc(C(F)(F)F)c3)nc3cc(C(=O)NCCN4CCCC4)cnc32)cc1Cl` registered an Inhibition of 97%.

`CCCCCC(C)C(C)c1cc(O)c2c(c1)OC(C)(C)CC2c1cc[n+]([O-])cc1` (stereo not given) had an Inhibition of 96%.

`Cl.NC(=O)Nc1ccc2cn[nH]c2c1` yielded an Inhibition of 97%.

Take `CC(C)Nc1nc(NCCc2c[nH]cn2)nc(Nc2ccc(Oc3ccccc3)cc2)n1`: the Inhibition is 95%.

`O=C(Nc1ccncc1)c1cn(-c2ccccc2)nc1-c1cccs1` had an Inhibition of 98%.

Turning to `CN1CC[C@@H](Oc2cc(CNC(=O)c3ccc(-c4ccc(Cl)cc4)s3)ccc2C(F)(F)F)C1.Cl`, the Inhibition turned out to be 93%.

Consider `Cc1cc(N(C)C)nc(Nc2ccc(NC(=O)c3ccc(F)cc3)cc2)n1`, for which the Inhibition is on record as 100%.

In turn, `O=C1OC2(CCN(C(=O)c3ccc(-n4cnnn4)cc3)CC2)CN1Cc1ccc(Cl)c(Cl)c1` yielded an Inhibition of 97%.

Consider `Cc1cc(NCCCCCCCCNc2cc(C)nc3ccccc23)c2ccccc2n1.Cl`, for which the Inhibition was 100%.

The molecule `COc1ccccc1-c1cccc2c(NC(=O)Nc3ccc4nccc(N5CCN(C)CC5)c4c3)ccnc12` gave an Inhibition of 94%.

On to `CCOC(=O)c1cc(C(=O)NCCCCN2CCC(c3cn(C)c4ccccc34)CC2)ccc1-c1ccc(C(F)(F)F)cc1`, for which the Inhibition was 91%.

Molecule `O=C(Nc1cccc(-c2cc(-c3c(Cl)cccc3Cl)no2)c1)c1cncc(-c2cccs2)c1` showed an Inhibition of 91%.

In the case of `Cc1ccc(N2CCN(C(=O)c3cccc(-c4cncc5nc(-c6ccco6)n(C)c45)c3)CC2)nc1`, the Inhibition is 94%.

In turn, `CN(Cc1c(Cl)cnn1C)S(=O)(=O)c1ccc2ccccc2c1` registered an Inhibition of 94%.

As to `Cc1[nH]c(C)c(-c2ccc(-c3ccccc3Cl)nc2)c(=O)c1Cl`, the Inhibition was 98%.

`Cc1nc(O)c2c(ccc3ccc(CNc4ccc(C(=O)N[C@@H](CCC(=O)O)C(=O)O)c(F)c4)cc32)n1` came in with an Inhibition of 96%.

The molecule `Cc1ccc2[nH]c(-c3cc(-c4cccc(C#N)c4)cnc3N)nc2c1.O=C(O)C(F)(F)F` displayed an Inhibition of 100%.

`C=CCn1c(SCC(=O)Nc2cc(Cl)ccc2Cl)nc2sc(C)cc2c1=O` yielded an Inhibition of 97%.

`Cl.O=C(NCCCCN1CCC(c2ccc(OC(F)(F)F)cc2)CC1)c1ccc(NC(=O)c2ccc(Cl)cc2)cc1`: the Inhibition turned out to be 99%.

Molecule `O=C(NC1CCN(Cc2ccccc2O)C1)c1ccc(Cl)c(Cl)c1.O=C(O)C(F)(F)F` (stereo not given) came in with an Inhibition of 92%.

`O=C1c2ccc([N+](=O)[O-])cc2C(=O)N1c1ccc2[nH]ncc2c1` had an Inhibition of 87%.

Molecule `CCOc1ccc2[nH]c(C)cc(=NN=Cc3cccnc3)c2c1` returned an Inhibition of 100%.

`CCCNCc1ccc(-c2ccc(CN(CCOC)C(=O)c3cccc(C#N)c3)cc2)nc1.O=C(O)C(F)(F)F` returned an Inhibition of 84%.

Molecule `NC(=O)c1ccc(C(=O)Nc2cccc(-c3ccc(-c4nc5cc(C(F)(F)F)ccc5[nH]4)cc3)c2)cc1` showed an Inhibition of 100%.

Molecule `CCCCCC(C)N/C(=N/c1ccccc1Br)Nc1ccc([N+](=O)[O-])cc1O` (stereo not given) displayed an Inhibition of 99%.

A further assay deals with Plasmodium falciparum. Briefly: GSK_TCMDC: Inhibition of Plasmodium falciparum Dd2 in whole red blood cells, using parasite LDH activity as an index of growth. Test compounds present at 2uM. The format is functional.
Consider `CS(=O)(=O)CCNCc1cccc(-c2cc3c(Nc4ccc(OCc5ccccc5)cc4)ncnc3cn2)c1.Cl`, for which the Inhibition is 26%.

The molecule `O=S(=O)(Nc1ccc(CCN2CCCCC2CCN2CCCC2)cc1)c1cccc2cccnc12` (stereo not given) showed an Inhibition of 0%.

Take `COc1ccc2nccc([C@@H](O)CN3CCC(CO)(NCc4cc5ccccc5o4)CC3)c2c1.O=C(O)C(=O)O`: the Inhibition is recorded as 7%.

As to `O=C1C(C2CCC(c3ccc(Cl)cc3)CC2)=C2OCC3COC2(O3)c2ccccc21` (stereo not given), the Inhibition turned out to be 97%.

`CC(C)c1sc(N2CCCCC2)nc1C(=O)Nc1ccc(F)cc1C(F)(F)F.O=C(O)C(F)(F)F` came in with an Inhibition of 98%.

The molecule `Cc1cc(NC(=O)Nc2cccc(Cl)c2Cl)c2ccccc2n1` yielded an Inhibition of 25%.

`OC(CNc1ccnc(Nc2cccc(OCCCN3CCOCC3)c2)n1)c1ccccc1` (stereo not given) displayed an Inhibition of 25%.

Turning to `CN(C)c1ccc(CN2CCCCC(NC(=O)c3cc(-c4ccccc4F)cs3)C2)cc1.O=C(O)C(F)(F)F` (stereo not given), the Inhibition was 28%.

As to `Cl.N#Cc1ccc2c(c1)CCN(CCC1CCC(NC(=O)/C=C/c3ccc4[nH]ccc4c3)CC1)CC2` (stereo not given), the Inhibition is 27%.

The molecule `COc1ccc(C2(CNCC(O)c3cccc([N+](=O)[O-])c3)CCCC2)cc1OC` (stereo not given) returned an Inhibition of 85%.

As for `O=C(Cc1ccccc1)NC(CCN1CCC(NC(=O)c2ccc(Cl)cc2)CC1)c1ccc(Cl)c(Cl)c1` (stereo not given), the Inhibition is given as 23%.

For the molecule `O=C(Nc1cccc(CN2CCCN(Cc3ncc[nH]3)CC2)c1)c1ccc2ccccc2c1.O=C(O)C(F)(F)F`, the Inhibition turned out to be 2%.

Regarding `COc1cc(C=CC(=O)N2CCN(Cc3cccc(C)c3)CC2)ccc1OCc1c(C)noc1C`, the Inhibition amounted to 95%.

`COc1cc(Br)c(NC(=O)Nc2ccc(C(F)(F)F)c(O[C@@H]3CCN(C)C3)c2)cc1OC.Cl` came in with an Inhibition of 27%.

Turning to `Oc1cc2c(cc1CN1CCN(Cc3ccccc3F)CC1)CCC2`, the Inhibition was 94%.

Take `COc1ccc(Cn2c(Nc3cccc(C(F)(F)F)c3)nc3cc(C(=O)NCCN4CCCC4)cnc32)cc1Cl`: the Inhibition is reported as 31%.

Molecule `CCCCCC(C)C(C)c1cc(O)c2c(c1)OC(C)(C)CC2c1cc[n+]([O-])cc1` (stereo not given) came in with an Inhibition of 7%.

For the molecule `Cl.NC(=O)Nc1ccc2cn[nH]c2c1`, the Inhibition came out at 0%.

Consider `CC(C)Nc1nc(NCCc2c[nH]cn2)nc(Nc2ccc(Oc3ccccc3)cc2)n1`, for which the Inhibition was 9%.

With `O=C(Nc1ccncc1)c1cn(-c2ccccc2)nc1-c1cccs1`, the Inhibition came out at 10%.

In the case of `CN1CC[C@@H](Oc2cc(CNC(=O)c3ccc(-c4ccc(Cl)cc4)s3)ccc2C(F)(F)F)C1.Cl`, the Inhibition stood at 64%.

`Cc1cc(N(C)C)nc(Nc2ccc(NC(=O)c3ccc(F)cc3)cc2)n1` had an Inhibition of 21%.

Consider `O=C1OC2(CCN(C(=O)c3ccc(-n4cnnn4)cc3)CC2)CN1Cc1ccc(Cl)c(Cl)c1`, for which the Inhibition amounted to 70%.

For the molecule `Cc1cc(NCCCCCCCCNc2cc(C)nc3ccccc23)c2ccccc2n1.Cl`, the Inhibition came out at 0%.

`COc1ccccc1-c1cccc2c(NC(=O)Nc3ccc4nccc(N5CCN(C)CC5)c4c3)ccnc12` gave an Inhibition of 34%.

The molecule `CCOC(=O)c1cc(C(=O)NCCCCN2CCC(c3cn(C)c4ccccc34)CC2)ccc1-c1ccc(C(F)(F)F)cc1` returned an Inhibition of 6%.

Turning to `O=C(Nc1cccc(-c2cc(-c3c(Cl)cccc3Cl)no2)c1)c1cncc(-c2cccs2)c1`, the Inhibition came out at 39%.

Molecule `Cc1ccc(N2CCN(C(=O)c3cccc(-c4cncc5nc(-c6ccco6)n(C)c45)c3)CC2)nc1` yielded an Inhibition of 91%.

The molecule `CN(Cc1c(Cl)cnn1C)S(=O)(=O)c1ccc2ccccc2c1` showed an Inhibition of 36%.

Molecule `Cc1[nH]c(C)c(-c2ccc(-c3ccccc3Cl)nc2)c(=O)c1Cl` returned an Inhibition of 97%.

For the molecule `Cc1nc(O)c2c(ccc3ccc(CNc4ccc(C(=O)N[C@@H](CCC(=O)O)C(=O)O)c(F)c4)cc32)n1`, the Inhibition is reported as 96%.

In the case of `Cc1ccc2[nH]c(-c3cc(-c4cccc(C#N)c4)cnc3N)nc2c1.O=C(O)C(F)(F)F`, the Inhibition is listed as 99%.

`C=CCn1c(SCC(=O)Nc2cc(Cl)ccc2Cl)nc2sc(C)cc2c1=O` registered an Inhibition of 96%.

Turning to `Cl.O=C(NCCCCN1CCC(c2ccc(OC(F)(F)F)cc2)CC1)c1ccc(NC(=O)c2ccc(Cl)cc2)cc1`, the Inhibition was 98%.

Regarding `O=C(NC1CCN(Cc2ccccc2O)C1)c1ccc(Cl)c(Cl)c1.O=C(O)C(F)(F)F` (stereo not given), the Inhibition amounted to 62%.

Regarding `O=C1c2ccc([N+](=O)[O-])cc2C(=O)N1c1ccc2[nH]ncc2c1`, the Inhibition turned out to be 0%.

`CCOc1ccc2[nH]c(C)cc(=NN=Cc3cccnc3)c2c1` yielded an Inhibition of 100%.

Consider `CCCNCc1ccc(-c2ccc(CN(CCOC)C(=O)c3cccc(C#N)c3)cc2)nc1.O=C(O)C(F)(F)F`, for which the Inhibition amounted to 14%.

Regarding `NC(=O)c1ccc(C(=O)Nc2cccc(-c3ccc(-c4nc5cc(C(F)(F)F)ccc5[nH]4)cc3)c2)cc1`, the Inhibition is 31%.

Molecule `CCCCCC(C)N/C(=N/c1ccccc1Br)Nc1ccc([N+](=O)[O-])cc1O` (stereo not given) showed an Inhibition of 98%.
